Measurements: PubChem BioAssay
Values joined by “and” are separate entries in the source; they are usually repeats but may differ in a detail not shown here. Identical values can stand only once. Records with an inconclusive call do not appear. For some of these results: Measured potencies and affinities stand elsewhere. Active and inactive are the calls of the source.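 How the source made its calls, unless noted: active means normalized viability below 100% at a tested concentration; inactive means the rest.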

Experiments:
[1] = polyglutamine-triggered caspase-3 activation inhibitors, cell-based (AID 1583); conditions: polyglutamine-induced caspase-3 activation, cell assay; stronger effect = higher value;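 tested at 10 µM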
[2] = suppressors of polyQ aggregation in yeast, 75Q-TubU reporter (AID 1593); conditions: Yeast 75Q polyglutamine aggregation reporter
[3] = rescue of polyQ-huntingtin neuronal dysfunction in worms, whole organism, C. elegans mechanosensory neurons, N-terminal huntingtin (AID 1599); conditions: touch response, stronger effect = higher value
[4] = inhibitors of mitochondrial cytochrome c release, biochemical, purified mitochondria (AID 1603); conditions: stronger effect = lower value;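 further: mouse liver mitochondria challenged with calcium chloride; signal normalized to the plate average as 100%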
[5] = inhibitors of polyQ protein aggregation (AID 1604); conditions: polyglutamine-induced protein aggregation inhibition assay; stronger effect = higher value; tested at 2.5 µM
[6] = enhancers of glutamate uptake in motor neurons, MN-1 cell line (AID 1612); conditions: MN-1 motor neuron cells, stronger effect = higher value;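 further: tested at 1 µM final; 0% = mean of DMSO vehicle wells on each plate; positive means more glutamate uptake than control and negative means less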
[7] = reducers of polyQ inclusions in PC12 cells, cell-based, NGF-treated PC12, GFPQ80 (AID 1614); conditions: PC12 NGF-treated GFP-polyQ80 inclusion reduction;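 further: lower means fewer inclusions and 0 means no inclusions at all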
[8] = suppressors of polyglutamine aggregation in yeast, 75Q-TubH (AID 1616); conditions: S. cerevisiae 75Q-TubH polyglutamine aggregation suppression; stronger effect = higher value
[9] = liver-stage malaria parasite growth inhibition, primary screen, cell-based, HepG2, luciferase luminescence, HepG2 viability (AID 624349; in the data active means parasite load remaining mostly below about 12%, no sharp cut-off; inactive means mostly above about 10%;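 further: 100% = mean of DMSO negative control wells on the same plate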); conditions: P. berghei liver stage in HepG2, luciferase luminescence, concentration not given here; parasite load remaining: stronger effect = lower value; viability: measured here: HepG2 viability without parasites
[10] = differential killing of epithelial or mesenchymal cells, primary screen, imaging, PC-3E GFP, TEM4-18 mCherry, co-culture (AID 1345086;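 active means compounds killing one labelled cell type while sparing the other, by normalised counts and ratio limits, not self-fluorescent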;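 on all read-outs here: cells exposed to compound for 72 h before imaging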;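 on red/green cell ratio (normalised): normalised mesenchymal count divided by normalised epithelial count so high means epithelial killing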); conditions: imaging cell counts, at 1 µM; for red/green cell ratio (normalised): actives lie on both sides, counts scaled to control wells, 1 = unselective
[11] = tested on: Aerobactin synthetase IucA (Klebsiella pneumoniae); test: IucA aerobactin synthetase inhibitors, biochemical, Tocris library, absorbance (AID 1345561; call rule not given here;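 further: 100% = enzyme without compound and 0% = no enzyme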); conditions: purified IucA enzyme assay, absorbance (OD) read-out; stronger effect = lower value;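 tested at 8 µM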
[12] = growth inhibition of DIPG glioma cells, dose response, cell-based, SU-DIPG-XVII, MIPE5.0, CellTiter-Glo, qHTS (AID 1347060; cut-off not given, nearly all actives have AC50 up to about 26 µM;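 further: cells exposed to compound for 48 hours before viability readout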); conditions: SU-DIPG-XVII viability, CellTiter-Glo ATP luminescence
[13] = growth inhibition of DIPG glioma cells, dose response, cell-based, SU-DIPG-XIII, MIPE4.0, CellTiter-Glo, qHTS (AID 1347061; cut-off not given, nearly all actives have AC50 up to about 37 µM;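 further: cells exposed to compound for 48 hours before readout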); conditions: SU-DIPG-XIII viability, CellTiter-Glo ATP luminescence
[14] = growth inhibition of DIPG glioma cells, dose response, cell-based, JHH-DIPG-1, MIPE4.0, CellTiter-Glo, qHTS (AID 1347062; cut-off not given, nearly all actives have AC50 up to about 27 µM;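 further: cells exposed to compound for two days before readout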); conditions: JHH-DIPG-1 viability, CellTiter-Glo ATP luminescence
[15] = growth inhibition of DIPG glioma cells, dose response, cell-based, SU-DIPG-IV, MIPE4.0, CellTiter-Glo, qHTS (AID 1347063; cut-off not given, nearly all actives have AC50 up to about 30 µM;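 further: compound exposure lasted 48 hours before the viability readout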); conditions: SU-DIPG-IV viability, CellTiter-Glo ATP luminescence
[16] = growth inhibition of DIPG glioma cells, dose response, cell-based, SU-DIPG-XIII, MIPE5.0, CellTiter-Glo, qHTS (AID 1347064; cut-off not given, nearly all actives have AC50 up to about 23 µM;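 further: cells exposed to compound for 48 hours before the viability read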); conditions: SU-DIPG-XIII viability, CellTiter-Glo ATP luminescence
[17] = viability loss in pontine glioma line – cell-based, SU-DIPG-XXV, MIPE5.0, CellTiter-Glo, qHTS, dose response (AID 1347065; cut-off not given, nearly all actives have AC50 up to about 26 µM;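 further: cells exposed to compound for 48 hours before ATP readout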); conditions: CellTiter-Glo ATP luminescence
[18] = SU-DIPG-VI glioma cell viability, MIPE4.0 library, CellTiter-Glo luminescence, qHTS (AID 1347066; cut-off not given, nearly all actives have AC50 up to about 30 µM;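 further: cells exposed to compound for 48 hours before readout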); conditions: CellTiter-Glo ATP luminescence
[19] = JHH-DIPG-1 glioma cell viability, MIPE5.0 library, CellTiter-Glo luminescence, qHTS (AID 1347067; cut-off not given, nearly all actives have AC50 up to about 26 µM;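 further: cells exposed to compound for 48 hours before readout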); conditions: JHH-DIPG-1 glioma viability, CellTiter-Glo ATP luminescence
[20] = SU-DIPG-XXV glioma cell viability, MIPE5.0 library, qHTS (AID 1347068; cut-off not given, nearly all actives have IC50 up to about 30 µM;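 further: cells exposed to compound for 48 hours before viability readout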)
[21] = sensitizers of A549 cells to miR-34 induction, primary screen, imaging, A549 dox-inducible miR-34, nuclei and caspase counts (AID 1347080;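 active means compounds whose cell count with miR-34 switched on is under 0.7 times the count with it off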); conditions: A549 miR-34 inducible, Hoechst nuclei count, 48 h
[22] = modifiers of HSF1 nuclear foci, imaging, Selleck Cancer Library (AID 1347162; in the data active means plate-normalised HSF1 focus index below about 0.46); conditions: human cells, at 10 µM; SSMD: measured here: HSF1 foci SSMD mean; cell count: measured here: cell number; plate-normalised HSF1 focus index: stronger effect = lower value
[23] = survival rescue of mitochondrial mutant cells in low glucose, primary screen, MELAS cybrids, Rieske KO mouse fibroblasts, CellTiter-Glo (AID 1508586;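 active means mean z-score across replicates of 1.96 or higher in either the MELAS or the Rieske mutant cell line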;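 further: z relative to plate mean and SD of compound and empty wells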)
[24] = ovarian cancer cell viability with rucaparib, profiling panel, oncology-focused library, rucaparib conditional (AID 1508598); conditions: patient-derived ovarian cancer cells, CellTiter-Glo viability, 144 h, stronger effect = lower value
[25] = viability rescue of complex I mutant cybrids, primary screen, cell-based, galactose medium, ATP luminescence (AID 1645843;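 active means z-score of at least 1.8 in each of two replicates, scored against plate mean and spread of sample wells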;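 further: positive z means more ATP and so rescue of galactose-driven cybrid death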); conditions: complex I mutant cybrid cells, 72 h, stronger effect = higher value
[26] = measured here: epithelial PC-3E GFP cell survival
[27] = measured here: mesenchymal TEM4-18 mCherry cell survival

Compound `C[N+]1(C)C2CC(OC(=O)[C@@H](CO)c3ccccc3)CC1C1OC12` (stereo not given in full) has an inhibition [1] of 17.7%, a score [2] of 1.45 and a rescue above control [3] of -0.68. It also gave a cytochrome c release ratio [4] of 0.94, an inhibition of aggregation [5] of 47.9% and a glutamate uptake change [6] of -7.1%. For the same compound, the inclusion score [7] was 2, the aggregation suppression score [8] was 1.44 and the parasite load remaining [9] was 89.5% (inactive) and 73.4% (inactive). The viability [9] was 78.8% and 91.6%, the red/green cell ratio (normalised) [10] was 1.4 (inactive) and the normalised cell number [10, 26] was 0.85. The normalised cell number [10, 27] was 1.19.
`COc1ccc(-c2cc(=O)c3c(O)cc(O[C@@H]4O[C@H](CO[C@H]5O[C@H](C)[C@@H](O)[C@H](O)[C@@H]5O)[C@@H](O)[C@H](O)[C@H]4O)cc3o2)cc1O` showed an inhibition [1] of 25.9%, a score [2] of 2.29 and a rescue above control [3] of -9.51. For the same compound, the cytochrome c release ratio [4] was 0.94, the inhibition of aggregation [5] was 75% and the glutamate uptake change [6] was 6.61%. For the same compound, the inclusion score [7] was 2, the aggregation suppression score [8] was 1.82 and the parasite load remaining [9] was 42.5% (inactive). The viability [9] was 98.3%, the red/green cell ratio (normalised) [10] was 0.86 (inactive) and the normalised cell number [10, 26] was 1.13. For the same compound, the normalised cell number [10, 27] was 0.98.
In the case of `NC[C@@H]1O[C@H](O[C@@H]2[C@@H](CO)OC(O[C@@H]3[C@@H](O)[C@H](N)C[C@H](N)[C@H]3O[C@H]3O[C@H](CO)[C@@H](O)[C@H](O)[C@H]3N)[C@@H]2O)[C@H](N)[C@@H](O)[C@@H]1O` (stereo not given in full), the parasite load remaining [9] is reported as 141% (inactive), the viability [9] is reported as 87.6% and the red/green cell ratio (normalised) [10] is reported as 1.21 (inactive). It also gave a normalised cell number [10, 26] of 0.93 and a normalised cell number [10, 27] of 1.13.
For `NC(=O)Nc1sc(-c2ccc(F)cc2)cc1C(N)=O`, the parasite load remaining [9] was 72.5% (inactive), the viability [9] was 79.5% and the remaining activity [11] was 122% (inactive). For the same compound, the AC50 [12] was 9.34 µM (active), the AC50 [13] was 11.8 µM (active) and the AC50 [14] was 4.69 µM (active). The AC50 [15] was 1.05 µM (active), the AC50 [16] was 20.9 µM (active) and the AC50 [17] was 7.42 µM (active). For the same compound, the AC50 [18] was 16.6 µM (active), the AC50 [19] was 5.9 µM (active) and the IC50 [20] was 14.8 µM (active). For the same compound, the fold change ([21]; stronger effect = lower value, cell number ratio, induced over uninduced) was 0.943 (inactive) and 1.1 (inactive), the fold change ([21]; measured here: relative caspase fold change +Dox/-Dox) was 0.476 and 0.704 and the cell count ([21]; measured here: total cells with miR-34 induction, stronger effect = lower value) was 1490 and 2380. For the same compound, the cell count ([21]; measured here: total cells without miR-34 induction) was 1580 and 2160, the SSMD [22] was -1.15 and the cell count [22] was 6750. For the same compound, the plate-normalised HSF1 focus index [22] was 0.95 (inactive), the z-score ([23]; MELAS cybrid survival, CellTiter-Glo 48 h, stronger effect = higher value) was 0.0212 (inactive) and the z-score ([23]; Rieske KO mouse fibroblast survival, CellTiter-Glo 72 h) was 0.196. The viability ([24]; at 0.000305 µM, OCI-C5x cells, with rucaparib 10 µM, 100% = cells with rucaparib alone) was 113% (inactive), the viability ([24]; at 0.000305 µM, OCI-C5x cells, without rucaparib) was 127% (inactive) and the viability ([24]; at 0.000305 µM, OCI-P5x cells, with rucaparib 20 µM, 100% = cells with rucaparib alone) was 116% (inactive). The viability ([24]; at 0.000305 µM, OCI-P5x cells, without rucaparib) was 109% (inactive), the viability ([24]; at 0.00122 µM, OCI-C5x cells, with rucaparib 10 µM, 100% = cells with rucaparib alone) was 118% (inactive) and the viability ([24]; at 0.00122 µM, OCI-C5x cells, without rucaparib) was 126% (inactive). The viability ([24]; at 0.00122 µM, OCI-P5x cells, with rucaparib 20 µM, 100% = cells with rucaparib alone) was 106% (inactive), the viability ([24]; at 0.00122 µM, OCI-P5x cells, without rucaparib) was 106% (inactive) and the viability ([24]; at 0.00488 µM, OCI-C5x cells, with rucaparib 10 µM, 100% = cells with rucaparib alone) was 124% (inactive). The viability ([24]; at 0.00488 µM, OCI-C5x cells, without rucaparib) was 131% (inactive), the viability ([24]; at 0.00488 µM, OCI-P5x cells, with rucaparib 20 µM, 100% = cells with rucaparib alone) was 105% (inactive) and the viability ([24]; at 0.00488 µM, OCI-P5x cells, without rucaparib) was 104% (inactive). For the same compound, the viability ([24]; at 0.0195 µM, OCI-C5x cells, with rucaparib 10 µM, 100% = cells with rucaparib alone) was 115% (inactive), the viability ([24]; at 0.0195 µM, OCI-C5x cells, without rucaparib) was 108% (inactive) and the viability ([24]; at 0.0195 µM, OCI-P5x cells, with rucaparib 20 µM, 100% = cells with rucaparib alone) was 102% (inactive). The viability ([24]; at 0.0195 µM, OCI-P5x cells, without rucaparib) was 101% (inactive), the viability ([24]; at 0.0781 µM, OCI-C5x cells, with rucaparib 10 µM, 100% = cells with rucaparib alone) was 115% (inactive) and the viability ([24]; at 0.0781 µM, OCI-C5x cells, without rucaparib) was 109% (inactive). For the same compound, the viability ([24]; at 0.0781 µM, OCI-P5x cells, with rucaparib 20 µM, 100% = cells with rucaparib alone) was 102% (inactive), the viability ([24]; at 0.0781 µM, OCI-P5x cells, without rucaparib) was 98.9% (active) and the viability ([24]; at 0.313 µM, OCI-C5x cells, with rucaparib 10 µM, 100% = cells with rucaparib alone) was 124% (inactive). The viability ([24]; at 0.313 µM, OCI-C5x cells, without rucaparib) was 105% (inactive), the viability ([24]; at 0.313 µM, OCI-P5x cells, with rucaparib 20 µM, 100% = cells with rucaparib alone) was 95.8% (active) and the viability ([24]; at 0.313 µM, OCI-P5x cells, without rucaparib) was 93% (active). The viability ([24]; at 1.25 µM, OCI-C5x cells, with rucaparib 10 µM, 100% = cells with rucaparib alone) was 125% (inactive), the viability ([24]; at 1.25 µM, OCI-C5x cells, without rucaparib) was 104% (inactive) and the viability ([24]; at 1.25 µM, OCI-P5x cells, with rucaparib 20 µM, 100% = cells with rucaparib alone) was 92.8% (active). The viability ([24]; at 1.25 µM, OCI-P5x cells, without rucaparib) was 87.7% (active), the viability ([24]; at 5 µM, OCI-C5x cells, with rucaparib 10 µM, 100% = cells with rucaparib alone) was 95.3% (active) and the viability ([24]; at 5 µM, OCI-C5x cells, without rucaparib) was 67.2% (active). For the same compound, the viability ([24]; at 5 µM, OCI-P5x cells, with rucaparib 20 µM, 100% = cells with rucaparib alone) was 39% (active), the viability ([24]; at 5 µM, OCI-P5x cells, without rucaparib) was 60.3% (active) and the z-score [25] was 0.96 (inactive).
